Experimental data: publication PMC8384837, “Expanding the binding specificity for RNA recognition by a PUF domain”

Legend:
Experiment in all cases: yeast three-hybrid, YBZ-1, SC-Leu-His + 0.5 mM 3-AT, 4 days
Details in all cases: tags: N-Gal4 AD-HA kept; label: inside an RPR1-promoter hybrid RNA with tandem MS2 sites; ssRNA
PUM1 PUF domain R7-KGQ = PUM1 PUF domain R7-KGQ (Homo sapiens, UniProt Q14671 828-1176, S1079K;N1080G;E1083Q)
Summary of the method: (§1)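 Sequencing with Illumina followed PCR amplification of the repeat regions from transformants grown four days on SC-Leu (input) or SC-Leu-His + 0.5 mM 3-AT (selection). The transformants were strain YBZ-1 with a LexA–MS2 coat fusion and a HIS3 reporter, carrying Pumilio-1 PUF domain libraries and matching RNA elements. The interaction score is the log change in variant frequency from input to selection, computed in log2 with a pseudocount of 1 for absent variants.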

PUM1 PUF domain R7-RQN = PUM1 PUF domain R7-RQN (Homo sapiens, UniProt Q14671 828-1176, S1079R;N1080Q;E1083N)
PUM1 PUF domain R7-RQN, sequence (Q14671 828-1176 S1079R/N1080Q/E1083N): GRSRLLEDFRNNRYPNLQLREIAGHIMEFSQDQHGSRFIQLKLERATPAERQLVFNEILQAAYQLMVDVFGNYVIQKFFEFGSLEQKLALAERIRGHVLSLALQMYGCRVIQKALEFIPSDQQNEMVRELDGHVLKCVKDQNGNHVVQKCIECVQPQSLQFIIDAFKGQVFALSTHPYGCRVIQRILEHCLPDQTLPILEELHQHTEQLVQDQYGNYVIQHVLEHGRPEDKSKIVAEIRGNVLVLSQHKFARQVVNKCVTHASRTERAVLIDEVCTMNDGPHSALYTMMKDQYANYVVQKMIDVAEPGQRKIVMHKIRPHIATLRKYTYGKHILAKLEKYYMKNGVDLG
Summary of the method: as §1

PUM1 PUF domain R4-CNV = PUM1 PUF domain R4-CNV (Homo sapiens, UniProt Q14671 828-1176, N971C;H972N;Q975V)
PUM1 PUF domain R4-CNV, sequence (Q14671 828-1176 N971C/H972N/Q975V): as the sequence (Q14671 828-1176 S1079R/N1080Q/E1083N) above, with N144C, H145N, Q148V, R252S, Q253N, N256E counted along it
Summary of the method: as §1

PUM1 PUF domain R3-VRA = PUM1 PUF domain R3-VRA (Homo sapiens, UniProt Q14671 828-1176, C935V;Q939A)
PUM1 PUF domain R3-VRA, sequence (Q14671 828-1176 C935V/Q939A): as the sequence (Q14671 828-1176 S1079R/N1080Q/E1083N) above, with C108V, Q112A, R252S, Q253N, N256E counted along it
Summary of the method: as §1

PUM1 PUF domain R3-SCR = PUM1 PUF domain R3-SCR (Homo sapiens, UniProt Q14671 828-1176, C935S;R936C;Q939R)
PUM1 PUF domain R3-SCR, sequence (Q14671 828-1176 C935S/R936C/Q939R): as the sequence (Q14671 828-1176 S1079R/N1080Q/E1083N) above, with C108S, R109C, Q112R, R252S, Q253N, N256E counted along it
Summary of the method: as §1

PUM1 PUF domain R3-LSE = PUM1 PUF domain R3-LSE (Homo sapiens, UniProt Q14671 828-1176, C935L;R936S;Q939E)
PUM1 PUF domain R3-LSE, sequence (Q14671 828-1176 C935L/R936S/Q939E): as the sequence (Q14671 828-1176 S1079R/N1080Q/E1083N) above, with C108L, R109S, Q112E, R252S, Q253N, N256E counted along it
Summary of the method: as §1

PUM1 PUF domain R5-RFQ = PUM1 PUF domain R5-RFQ (Homo sapiens, UniProt Q14671 828-1176, C1007R;R1008F)
PUM1 PUF domain R5-RFQ, sequence (Q14671 828-1176 C1007R/R1008F): as the sequence (Q14671 828-1176 S1079R/N1080Q/E1083N) above, with C180R, R181F, R252S, Q253N, N256E counted along it
Summary of the method: as §1

PUM1 PUF domain R5-RHS = PUM1 PUF domain R5-RHS (Homo sapiens, UniProt Q14671 828-1176, C1007R;R1008H;Q1011S)
PUM1 PUF domain R5-RHS, sequence (Q14671 828-1176 C1007R/R1008H/Q1011S): as the sequence (Q14671 828-1176 S1079R/N1080Q/E1083N) above, with C180R, R181H, Q184S, R252S, Q253N, N256E counted along it
Summary of the method: as §1

PUM1 PUF domain R5-DRT = PUM1 PUF domain R5-DRT (Homo sapiens, UniProt Q14671 828-1176, C1007D;Q1011T)
PUM1 PUF domain R5-DRT, sequence (Q14671 828-1176 C1007D/Q1011T): as the sequence (Q14671 828-1176 S1079R/N1080Q/E1083N) above, with C180D, Q184T, R252S, Q253N, N256E counted along it
Summary of the method: as §1

PUM1 PUF domain R8-LFQ = PUM1 PUF domain R8-LFQ (Homo sapiens, UniProt Q14671 828-1176, N1122L;Y1123F)
PUM1 PUF domain R8-LFQ, sequence (Q14671 828-1176 N1122L/Y1123F): as the sequence (Q14671 828-1176 S1079R/N1080Q/E1083N) above, with R252S, Q253N, N256E, N295L, Y296F counted along it
Summary of the method: as §1

PUM1 PUF domain R5-KFS = PUM1 PUF domain R5-KFS (Homo sapiens, UniProt Q14671 828-1176, C1007K;R1008F;Q1011S)
PUM1 PUF domain R5-KFS, sequence (Q14671 828-1176 C1007K/R1008F/Q1011S): as the sequence (Q14671 828-1176 S1079R/N1080Q/E1083N) above, with C180K, R181F, Q184S, R252S, Q253N, N256E counted along it
Summary of the method: as §1

PUM1 PUF domain R5-RWF = PUM1 PUF domain R5-RWF (Homo sapiens, UniProt Q14671 828-1176, C1007R;R1008W;Q1011F)
PUM1 PUF domain R5-RWF, sequence (Q14671 828-1176 C1007R/R1008W/Q1011F): as the sequence (Q14671 828-1176 S1079R/N1080Q/E1083N) above, with C180R, R181W, Q184F, R252S, Q253N, N256E counted along it
Summary of the method: as §1

PUM1 PUF domain R7-KGQ, sequence (Q14671 828-1176 S1079K/N1080G/E1083Q): as the sequence (Q14671 828-1176 S1079R/N1080Q/E1083N) above, with R252K, Q253G, N256Q counted along it

“GGCUAGAACUAGUGGAUCCCCCGGCGCCCGGCGGCUCGAGCCCGGGUAAGUUUAAAUAGUCUGCAUGCCGCCGGGCGCCAUGCCUGCAGGUCGACUCUAGAAAACAUG” was tested, and the binding signal (PUM1 PUF domain R7-KGQ) was 5.56 log2 enrichment (interaction score) and the binding signal (PUM1 PUF domain R7-RQN) was 3.78 log2 enrichment (interaction score).

In the case of “GGCUAGAACUAGUGGAUCCCCCGGCGCCCGGCGGCUCGAGCCCGGGUAAGUGUACAUAGUCUGCAUGCCGCCGGGCGCCAUGCCUGCAGGUCGACUCUAGAAAACAUG”, the binding signal (PUM1 PUF domain R4-CNV) was 2.79 log2 enrichment (interaction score).

“GGCUAGAACUAGUGGAUCCCCCGGCGCCCGGCGGCUCGAGCCCGGGUAAGUGUAUAUAGUCUGCAUGCCGCCGGGCGCCAUGCCUGCAGGUCGACUCUAGAAAACAUG” was tested, and the binding signal (PUM1 PUF domain R4-CNV) was 3.21 log2 enrichment (interaction score).

For “GGCUAGAACUAGUGGAUCCCCCGGCGCCCGGCGGCUCGAGCCCGGGUAAGUGUAAGUAGUCUGCAUGCCGCCGGGCGCCAUGCCUGCAGGUCGACUCUAGAAAACAUG”, the binding signal (PUM1 PUF domain R3-VRA) was 1.39 log2 enrichment (interaction score), the binding signal (PUM1 PUF domain R3-SCR) was 3.4 log2 enrichment (interaction score) and the binding signal (PUM1 PUF domain R3-LSE) was 2.76 log2 enrichment (interaction score).

In the case of “GGCUAGAACUAGUGGAUCCCCCGGCGCCCGGCGGCUCGAGCCCGGGUAAGUGUGAAUAGUCUGCAUGCCGCCGGGCGCCAUGCCUGCAGGUCGACUCUAGAAAACAUG”, the binding signal (PUM1 PUF domain R5-RFQ) was 3.05 log2 enrichment (interaction score), the binding signal (PUM1 PUF domain R5-RHS) was 3.89 log2 enrichment (interaction score) and the binding signal (PUM1 PUF domain R5-DRT) was 2.11 log2 enrichment (interaction score).

In the case of “GGCUAGAACUAGUGGAUCCCCCGGCGCCCGGCGGCUCGAGCCCGGGUAAGUCUAAAUAGUCUGCAUGCCGCCGGGCGCCAUGCCUGCAGGUCGACUCUAGAAAACAUG”, the binding signal (PUM1 PUF domain R7-RQN) was 0.64 log2 enrichment (interaction score).

With “GGCUAGAACUAGUGGAUCCCCCGGCGCCCGGCGGCUCGAGCCCGGGUAAGCGUAAAUAGUCUGCAUGCCGCCGGGCGCCAUGCCUGCAGGUCGACUCUAGAAAACAUG” the binding signal (PUM1 PUF domain R8-LFQ) was 2.86 log2 enrichment (interaction score).

In the case of “GGCUAGAACUAGUGGAUCCCCCGGCGCCCGGCGGCUCGAGCCCGGGUAAGUGUUAAUAGUCUGCAUGCCGCCGGGCGCCAUGCCUGCAGGUCGACUCUAGAAAACAUG”, the binding signal (PUM1 PUF domain R5-RHS) was 5.74 log2 enrichment (interaction score), the binding signal (PUM1 PUF domain R5-KFS) was 5.06 log2 enrichment (interaction score) and the binding signal (PUM1 PUF domain R5-RWF) was 4.13 log2 enrichment (interaction score).
